From PubChem BioAssay (NCATS)
Inconclusive results are not listed. Activity calls are given as the source filed them. Calls follow the shape of the dose curve; as a rule, active = well fitted inhibition curve with a large enough effect; inconclusive = small, poorly fitted or top-dose-only effect; inactive = flat fitted curve, though single readings scatter.

What was measured:
CP262 = test: qHTS profiling for inhibitors of Plasmodium falciparum proliferation (AID 504749);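 also: 0% = DMSO vehicle and full inhibition = artemisinin control; nearly all actives have a fitted effect of over 60% in size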; conditions: P. falciparum in erythrocytes, SYBR Green DNA, 72 h; series mostly up to 28.7 µM
Method in brief: (§1)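 Each compound contacts P. falciparum-infected red blood cells for 72 h at 37 C; lysis buffer (Tris, EDTA, saponin, Triton X, SYBR Green I) is added and fluorescence measured next morning; values normalized to controls.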

CP265 = test: as above; conditions: P. falciparum in erythrocytes, SYBR Green DNA, 72 h; series mostly up to 28.7 µM
Method in brief: as §1

CP266 = test: as above; conditions: P. falciparum in erythrocytes, SYBR Green DNA, 72 h; series mostly up to 28.7 µM
Method in brief: as §1

CP268 = test: as above; conditions: P. falciparum in erythrocytes, SYBR Green DNA, 72 h; series mostly up to 28.7 µM
Method in brief: as §1

CP269 = test: as above; conditions: P. falciparum in erythrocytes, SYBR Green DNA, 72 h; series mostly up to 28.7 µM
Method in brief: as §1

CP286 = test: as above; conditions: P. falciparum in erythrocytes, SYBR Green DNA, 72 h; series mostly up to 28.7 µM
Method in brief: as §1

CP291 = test: as above; conditions: P. falciparum in erythrocytes, SYBR Green DNA, 72 h; series mostly up to 28.7 µM
Method in brief: as §1

CP297 = test: as above; conditions: P. falciparum in erythrocytes, SYBR Green DNA, 72 h; series mostly up to 28.7 µM
Method in brief: as §1

CP305 = test: as above; conditions: P. falciparum in erythrocytes, SYBR Green DNA, 72 h; series mostly up to 28.7 µM
Method in brief: as §1

CP315 = test: as above; conditions: P. falciparum in erythrocytes, SYBR Green DNA, 72 h; series mostly up to 28.7 µM
Method in brief: as §1

CP325 = test: as above; conditions: P. falciparum in erythrocytes, SYBR Green DNA, 72 h; series mostly up to 28.7 µM
Method in brief: as §1

CP329 = test: as above; conditions: P. falciparum in erythrocytes, SYBR Green DNA, 72 h; series mostly up to 28.7 µM
Method in brief: as §1

CP335 = test: as above; conditions: P. falciparum in erythrocytes, SYBR Green DNA, 72 h; series mostly up to 28.7 µM
Method in brief: as §1

DFO2036 = test: as above; conditions: P. falciparum in erythrocytes, SYBR Green DNA, 72 h; series mostly up to 28.7 µM
Method in brief: as §1

DIV14 = test: as above; conditions: P. falciparum in erythrocytes, SYBR Green DNA, 72 h; series mostly up to 28.7 µM
Method in brief: as §1

DIV17 = test: as above; conditions: P. falciparum in erythrocytes, SYBR Green DNA, 72 h; series mostly up to 28.7 µM
Method in brief: as §1

DIV30 = test: as above; conditions: P. falciparum in erythrocytes, SYBR Green DNA, 72 h; series mostly up to 28.7 µM
Method in brief: as §1

Dd2 = test: as above; conditions: P. falciparum in erythrocytes, SYBR Green DNA, 72 h; series mostly up to 28.7 µM
Method in brief: as §1

ECU = test: as above; conditions: P. falciparum in erythrocytes, SYBR Green DNA, 72 h; series mostly up to 28.7 µM
Method in brief: as §1

FAB9 = test: as above; conditions: P. falciparum in erythrocytes, SYBR Green DNA, 72 h; series mostly up to 28.7 µM
Method in brief: as §1

GB4 = test: as above; conditions: P. falciparum in erythrocytes, SYBR Green DNA, 72 h; series mostly up to 28.7 µM
Method in brief: as §1

HB3 = test: as above; conditions: P. falciparum in erythrocytes, SYBR Green DNA, 72 h; series mostly up to 28.7 µM
Method in brief: as §1

ICS = test: as above; conditions: P. falciparum in erythrocytes, SYBR Green DNA, 72 h; series mostly up to 28.7 µM
Method in brief: as §1

JCK = test: as above; conditions: P. falciparum in erythrocytes, SYBR Green DNA, 72 h; series mostly up to 28.7 µM
Method in brief: as §1

N140 = test: as above; conditions: P. falciparum in erythrocytes, SYBR Green DNA, 72 h; series mostly up to 28.7 µM
Method in brief: as §1

P93_24 = test: as above; conditions: P. falciparum in erythrocytes, SYBR Green DNA, 72 h; series mostly up to 28.7 µM
Method in brief: as §1

P94_40 = test: as above; conditions: P. falciparum in erythrocytes, SYBR Green DNA, 72 h; series mostly up to 28.7 µM
Method in brief: as §1

PAD = test: as above; conditions: P. falciparum in erythrocytes, SYBR Green DNA, 72 h; series mostly up to 28.7 µM
Method in brief: as §1

PC15 = test: as above; conditions: P. falciparum in erythrocytes, SYBR Green DNA, 72 h; series mostly up to 28.7 µM
Method in brief: as §1

PC26 = test: as above; conditions: P. falciparum in erythrocytes, SYBR Green DNA, 72 h; series mostly up to 28.7 µM
Method in brief: as §1

PC49 = test: as above; conditions: P. falciparum in erythrocytes, SYBR Green DNA, 72 h; series mostly up to 28.7 µM
Method in brief: as §1

SC27B = test: as above; conditions: P. falciparum in erythrocytes, SYBR Green DNA, 72 h; series mostly up to 28.7 µM
Method in brief: as §1

TAB109 = test: as above; conditions: P. falciparum in erythrocytes, SYBR Green DNA, 72 h; series mostly up to 28.7 µM
Method in brief: as §1

TAB113 = test: as above; conditions: P. falciparum in erythrocytes, SYBR Green DNA, 72 h; series mostly up to 28.7 µM
Method in brief: as §1

TAB165 = test: as above; conditions: P. falciparum in erythrocytes, SYBR Green DNA, 72 h; series mostly up to 28.7 µM
Method in brief: as §1

W2 = test: as above; conditions: P. falciparum in erythrocytes, SYBR Green DNA, 72 h; series mostly up to 28.7 µM
Method in brief: as §1

KB-3-1 = test: Cytotoxic Profiling of Annotated Libraries Using Quantitative High-Throughput Screening (AID 1296008); conditions: Five cell lines viability, CellTiter-Glo ATP luminescence, 48-72 h; max response: active compounds read low; also: % is scaled to controls: 0 for no effect and ±100 for the full control effect; nearly all actives have a fitted effect of over 60% in size
Method in brief: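 Cells exposed to compounds for 48 or 72 hr at 37 degrees Celsius. Viability read as ATP-coupled luminescence with CellTiter-Glo after 10 min at room temperature.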

[1] = Drug repurposing screens with cells derived from glioblastoma tumor samples (AID 1345199); conditions: GBM patient neurospheres viability, ATP luminescence, 48 h; Potency: tumour line A; series mostly up to 45.9 µM; also: % is scaled to controls: 0 for no effect and ±100 for the full control effect; nearly all actives have a fitted effect of over 40% in size
Method in brief: (§2)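 Primary testing used CD133+ neurospheres from four GBM patients, seven concentrations, 48 h exposure and ATP-based viability; confirmation added three slower-growing patient lines.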

astro = test: as above; conditions: viability, ATP luminescence, 48 h; series mostly up to 45.9 µM
Method in brief: as §2

C[N+](C)(C)CC(=O)[O-]
inactive: Potency (CP262) | Potency (CP265) | Potency (CP266) | Potency (CP268) | Potency (CP269) | Potency (CP286) | Potency (CP291) | Potency (CP297) | Potency (CP305) | Potency (CP315) | Potency (CP325) | Potency (CP329) | Potency (CP335) | Potency (DFO2036) | Potency (DIV14) | Potency (DIV17) | Potency (DIV30) | Potency (Dd2) | Potency (ECU) | Potency (FAB9) | Potency (GB4) | Potency (HB3) | Potency (ICS) | Potency (JCK) | Potency (N140) | Potency (P93_24) | Potency (P94_40) | Potency (PAD) | Potency (PC15) | Potency (PC26) | Potency (PC49) | Potency (SC27B) | Potency (TAB109) | Potency (TAB113) | Potency (TAB165) | Potency (W2) | max response (KB-3-1) 9.58% | Potency [1] | Potency (astro)
